An excerpt weighted towards active compounds, which were near 19% of everything screened.
HT1080NT lethal – kills 2HG-producing HT-1080-NT fibrosarcoma cells | HT-1080-NT fibrosarcoma viability, CellTiter-Glo ATP luminescence, 48 h | Potency, µM (highest dose often 46.1 µM), usual class: cytotoxic | actives 1.6% (n = 360,000) | AID 686970;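 also: NT is the 2HG producing partner of a matched IDH1 knockdown line; nearly all actives have a fitted effect of over 55% in size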
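A 48-hour cytotoxicity screen used HT-1080-NT cells plated 2 hours before compound delivery. ATP-based CellTiter-Glo luminescence measured viability, normalized to DMSO and no-cell controls.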
IL1B secr inh – inhibitors of inflammasome signaling (IL-1 beta secretion) | THP-1 LPS/ATP IL-1B secretion, AlphaLISA, 16 h; hits give low values | activity change, % at 57.5 µM | actives 4.7% (n = 360,000) | AID 743279; in the data active = activity change below about -50%; inconclusive = mostly about -30% to -49%
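THP-1 cells pretreated 1 hr with compounds (up to 57.5 uM final), then stimulated with LPS (250 ng/mL final) plus ATP (1.25 mM final); secreted IL-1B measured by AlphaLISA after 16 hr, decreased signal indicating inhibition.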
HT1080 IDH1KD tx – toxicity to HT-1080 IDH1 knockdown cells (counter line) | HT-1080 IDH1 knockdown viability, ATP luminescence, 48 h | Potency, µM (top dose mostly 46.1 µM), usual class: cytotoxic | actives 2% (n = 360,000)
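Using the IDH1-knockdown HT-1080 line run in the same batch and compound series as the NT line, viability after 48 h at 37 °C was determined by CellTiter-Glo luminescence and expressed as % activity.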
TDP1 cell noCPT – qHTS for Inhibitors of human tyrosyl-DNA phosphodiesterase 1 (TDP1): qHTS in cells in absence of CPT | DT40 Tdp1-/- hTDP1 cells, no CPT, ATP luminescence, 48 h | actives 15% (n = 420,000) | Potency, µM (top dose mostly 46.2 µM), actives largely listed as inhibitors; also: nearly all actives have a fitted effect of over 55% in size
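Growth kinetics read by CellTiter-Glo luminescence after ≥48 hr at 37 °C. Cells: DT40 Tdp1-/- stably carrying human TDP1, 400 per well, compound exposure in the absence of CPT (DMSO vehicle).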
ELG1 DNA repair – inhibitors of ELG1-dependent DNA repair in HEK293T cells; HEK293T ELG1-luciferase reporter, luminescence, 16 h; DNA damage induced by 5-fluorouridine; Potency, µM (titrated, usually from 46.1 µM), actives largely listed as inhibitors; actives 2.3% (n = 330,000); also: nearly all actives have a fitted effect of over 55% in size
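In this reporter screen, reduction of luminescence relative to DMSO vehicle indicated activity. Compounds and 5-fluorouridine were added together to 2,000 cells per well, incubated for 16 hr at 37 °C, then developed with ONE-Glo.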
DT40 TDP1 CPT – growth inhibition of DT40 Tdp1-/-;hTDP1 cells with camptothecin (screen for TDP1 inhibitors) | chicken DT40 Tdp1-/-;hTDP1 cells + 20 nM CPT, ATP luminescence, 48 h | Potency, µM (titrated, usually from 46.2 µM), actives largely listed as inhibitors | actives 12% (n = 420,000); also: nearly all actives have a fitted effect of over 55% in size
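Cell growth measured by CellTiter-Glo luminescence after a minimum 48 h, 37 C compound exposure with 20 nM CPT in Tdp1-knockout DT40 cells stably expressing hTDP1, seeded 400/well; qHTS titration format.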
Large screens that a line does not name were inactive. Unless noted, calls follow the shape of the dose curve; as a rule, active = well fitted curve in the direction sought with a large enough effect; inconclusive = small, poorly fitted or top-dose-only effect, or another doubt; inactive = no such curve, though single readings can be large; an effect the other way counts as inactive or inconclusive.

CCCCCOC(=O)CSc1ncnc2c1sc1nc(N3CCOCC3)c3c(c12)CCCC3	none (no result: HT1080NT lethal, IL1B secr inh, HT1080 IDH1KD tx, ELG1 DNA repair)
C[C@@H](CSc1ccccc1)CN1CC[C@H](C(C)(C)C)CCC1=O	TDP1 cell noCPT 18µM, DT40 TDP1 CPT inconclusive
O=C(Nc1ccc(S(=O)(=O)NCc2ccco2)cc1)c1ccc2ccccc2n1	TDP1 cell noCPT 20.6µM, ELG1 DNA repair inconclusive, DT40 TDP1 CPT inconclusive
Cc1cc2nccc(-c3ccc(Cl)cc3Cl)n2n1	TDP1 cell noCPT inconclusive, ELG1 DNA repair inconclusive, DT40 TDP1 CPT inconclusive
CCOC(=O)C1CCN(c2cc(C)nc3ccc(OC)cc23)CC1	TDP1 cell noCPT 16.4µM, ELG1 DNA repair inconclusive, DT40 TDP1 CPT inconclusive
O=C(NC1CCCCC1)c1cc(Nc2cccc(C(F)(F)F)c2)nc2ccccc12	TDP1 cell noCPT inconclusive, DT40 TDP1 CPT 20.6µM (no result: HT1080NT lethal, IL1B secr inh, HT1080 IDH1KD tx, ELG1 DNA repair)
CC(=O)CN1C(=O)NC(c2ccccc2)(c2ccccc2)C1=O	TDP1 cell noCPT inconclusive
Cc1nc2cnc(N3CCOCC3)nc2n(Cc2ccc(F)cc2)c1=O	none (no result: HT1080NT lethal, IL1B secr inh, HT1080 IDH1KD tx, ELG1 DNA repair)
CCSc1ncc(Cl)c(C(=O)Nc2cccc(Cl)c2)n1	TDP1 cell noCPT inconclusive, DT40 TDP1 CPT 10.3µM (no result: HT1080NT lethal, IL1B secr inh, HT1080 IDH1KD tx, ELG1 DNA repair)
CCc1ccc(N2CC(C(=O)Nc3ccc(C)c(S(=O)(=O)N4CCOCC4)c3)CC2=O)cc1 (stereo unspecified)	TDP1 cell noCPT inconclusive, ELG1 DNA repair 20.6µM, DT40 TDP1 CPT inconclusive
Cc1cc(OCC(=O)NCCCn2ccnc2)c2c(C)c(C)c(=O)oc2c1	ELG1 DNA repair inconclusive
CCOC(=O)C1=C(C)NC(C)=C(C(=O)OCC)C1c1ccc(OC)c(OC)c1	TDP1 cell noCPT inconclusive, DT40 TDP1 CPT inconclusive (no result: ELG1 DNA repair)
Cc1ccc(NCc2cccn2-c2nnc(N3CCC(C(=O)NCCC(C)C)CC3)s2)cc1	TDP1 cell noCPT 20.6µM, DT40 TDP1 CPT inconclusive (no result: HT1080NT lethal, IL1B secr inh, HT1080 IDH1KD tx, ELG1 DNA repair)
O=C(/C=C/c1cccc([N+](=O)[O-])c1)NCCSCc1ccc(Cl)cc1Cl	IL1B secr inh -75, HT1080 IDH1KD tx inconclusive, TDP1 cell noCPT 23µM, ELG1 DNA repair inconclusive, DT40 TDP1 CPT 29µM
Cc1oc(-c2cccc(Cl)c2)nc1Cn1c(SCc2ccc(F)cc2)nc2cccnc21	TDP1 cell noCPT 25.9µM, DT40 TDP1 CPT 25.9µM (no result: HT1080NT lethal, IL1B secr inh, HT1080 IDH1KD tx, ELG1 DNA repair)
Cc1cccn2c(=O)c(C=C(C#N)C#N)c(N3CCN(c4cccc(Cl)c4)CC3)nc12	IL1B secr inh -75, TDP1 cell noCPT inconclusive, ELG1 DNA repair inconclusive
C=CCC[C@H](CCCCC)OC(=O)/C=C/[C@H](O)[C@@H](O)C[C@H](O)CC=C	TDP1 cell noCPT 25.9µM, DT40 TDP1 CPT inconclusive (no result: ELG1 DNA repair)
Cc1cc(C)c2c(CC(=O)Nc3ccc(F)cc3)coc2c1	DT40 TDP1 CPT inconclusive (no result: HT1080NT lethal, IL1B secr inh, HT1080 IDH1KD tx, ELG1 DNA repair)
COc1ccccc1Nc1nc(NCCC(C)C)nc(N)c1[N+](=O)[O-]	TDP1 cell noCPT 18.4µM, ELG1 DNA repair 20.6µM, DT40 TDP1 CPT inconclusive
COc1ccc(Cl)cc1NC(=O)Nc1cccc([N+](=O)[O-])c1C	TDP1 cell noCPT 23.1µM, ELG1 DNA repair inconclusive, DT40 TDP1 CPT inconclusive
CN(C)[C@H]1CCN([C@@H]2CS(=O)(=O)N[C@H]2COCc2ccccc2)C1	none (no result: ELG1 DNA repair)
Cc1ccccc1OCC1Cn2c(nc3c2c(=O)[nH]c(=O)n3C)O1 (stereo unspecified)	TDP1 cell noCPT inconclusive, DT40 TDP1 CPT inconclusive
C=CCC[C@@H](Cc1ccc(F)cc1)C(=O)OC[C@@H](NC(=O)[C@@H](CC=C)CC(=O)N(CCO)Cc1ccccc1)c1ccccc1	HT1080NT lethal 20.6µM, IL1B secr inh -67.2, HT1080 IDH1KD tx inconclusive, TDP1 cell noCPT 25.9µM, ELG1 DNA repair 20.6µM, DT40 TDP1 CPT 14.6µM

Assay outcomes: PubChem, National Center for Advancing Translational Sciences (NCATS)
